Assay results taken from PubChem BioAssay (NCATS).
Values joined by “and” are separate entries in the source; they are usually repeats but may differ in a detail not shown here. Equal values may be shown once. Inconclusive results are not listed. Where a call stands in place of a potency, no number is given. Active and inactive are the calls of the source. Calls come from the whole dose curve; as a rule, active = well fitted cell-killing curve with a large enough effect; inconclusive = small, poorly fitted or top-dose-only effect, or effect the other way; inactive = no such curve, though single readings can be large or run the other way.

How the values were obtained:
[1] = Quantitative High-Throughput drug screen in 47 multiple myeloma cell lines against the NCATS MIPE library collection: JIM1_ECACC cell viability assay (AID 1918964; note: potency is the fitted concentration of half-maximal effect)
Procedure, shortened: (§1)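 qHTS of the MIPE 4.0 collection: 500 myeloma cells/well, 48 h drug exposure at 37C in 5% CO2, then CellTiter-Glo for 5 min at room temperature before luminescence reading.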

[2] = Quantitative High-Throughput drug screen in 47 multiple myeloma cell lines against the NCATS MIPE library collection: KMS12PE_JCRB cell viability assay (AID 1918972); note: nearly all actives have a fitted effect of over 30% in size; note: potency is the fitted concentration of half-maximal effect
Procedure, shortened: (§2)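 Myeloma cell lines, 500 cells per well, exposed to MIPE 4.0 library compounds for 48 h at 37C, 5% CO2. Viability from ATP by CellTiter-Glo luminescence; normalised to DMSO (100%) and media-only (0%) wells.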

[3] = Quantitative High-Throughput drug screen in 47 multiple myeloma cell lines against the NCATS MIPE library collection: INA6_PLB cell viability assay (AID 1918965; note: nearly all actives have a fitted effect of over 55% in size; note: potency is the fitted concentration of half-maximal effect)
Procedure, shortened: as §2

[4] = Quantitative High-Throughput drug screen in 47 multiple myeloma cell lines against the NCATS MIPE library collection: JJN3_DSMZ cell viability assay (AID 1918966; note: nearly all actives have a fitted effect of over 50% in size; note: potency is the fitted concentration of half-maximal effect)
Procedure, shortened: as §1

[5] = Quantitative High-Throughput drug screen in 47 multiple myeloma cell lines against the NCATS MIPE library collection: H1112_PLB cell viability assay (AID 1918967; note: nearly all actives have a fitted effect of over 30% in size; note: potency is the fitted concentration of half-maximal effect)
Procedure, shortened: as §1

[6] = Quantitative High-Throughput drug screen in 47 multiple myeloma cell lines against the NCATS MIPE library collection: Karpas25_ECACC cell viability assay (AID 1918968; note: nearly all actives have a fitted effect of over 35% in size; note: potency is the fitted concentration of half-maximal effect)
Procedure, shortened: as §1

[7] = Quantitative High-Throughput drug screen in 47 multiple myeloma cell lines against the NCATS MIPE library collection: KMS12BM_JCRB cell viability assay (AID 1918971); note: nearly all actives have a fitted effect of over 35% in size; note: potency is the fitted concentration of half-maximal effect
Procedure, shortened: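 Steps: seed 500 cells per well; pin-transfer MIPE 4.0 library; incubate 48 h at 37C, 5% CO2, humidified; add CellTiter-Glo, 5 min room temperature; read luminescence.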

[8] = Quantitative High-Throughput drug screen in 47 multiple myeloma cell lines against the NCATS MIPE library collection: KMS27_JCRB cell viability assay (AID 1918970); note: nearly all actives have a fitted effect of over 30% in size; note: potency is the fitted concentration of half-maximal effect
Procedure, shortened: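 Luminescent ATP read-out (CellTiter-Glo, 5 min at room temperature) after 48 h compound exposure of 500 KMS27_JCRB cells per well; DMSO wells define full viability and media-only wells zero.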

[9] = Quantitative High-Throughput drug screen in 47 multiple myeloma cell lines against the NCATS MIPE library collection: KMS20_JCRB cell viability assay (AID 1918973); note: nearly all actives have a fitted effect of over 45% in size
Procedure, shortened: as §1

[10] = Quantitative High-Throughput drug screen in 47 multiple myeloma cell lines against the NCATS MIPE library collection: KMS21BM_JCRB cell viability assay (AID 1918974); conditions: ATP luminescence, 48 h; viability: at 45.8 µM (top of the series) unless noted; note: potency is the fitted concentration of half-maximal effect
Procedure, shortened: as §1

O=C1CCc2cc(OCCCCc3nnnn3C3CCCCC3)ccc2N1
Potency [1]: inactive
Potency [2]: inactive

Cc1cc(Nc2nc(N[C@@H](C)c3ncc(F)cn3)ncc2Cl)n[nH]1
Potency [3]: 5.26 µM (active)
Potency [4]: 18.7 µM (active)
Potency [5]: 3.32 µM (active)

CC(=O)NC(C)c1ccc(Oc2ccc(OC(C)C)cc2)cc1 (stereo not drawn)
Potency [1]: inactive
Potency [4]: 16.6 µM (active)
Potency [5]: 2.96 µM (active)
Potency [6]: 3.72 µM (active)
Potency [7]: 13.2 µM (active)
Potency [2]: 5.9 µM (active)

O=c1ncn2nc(Sc3ccc(F)cc3F)ccc2c1-c1c(Cl)cccc1Cl
Potency [1]: inactive
Potency [3]: 4.18 µM (active)
Potency [6]: 14.8 µM (active)
Potency [8]: 18.7 µM (active)
Potency [7]: 18.7 µM (active)

NC[C@H](O)c1ccc(O)c(O)c1
Potency [1]: inactive
Potency [4]: 4.18 µM (active)
Potency [5]: inactive
Potency [7]: 20.9 µM (active)
Potency [2]: inactive

Cc1cnc(NC(=O)C2=C(O)c3ccccc3S(=O)(=O)N2C)s1
Potency [1]: inactive
Potency [4]: inactive
Potency [5]: inactive
Potency [6]: inactive
Potency [8]: inactive
Potency [7]: inactive

Oc1ccc(C2CNCCc3c2cc(O)c(O)c3Cl)cc1 (stereo not drawn)
Potency [1]: inactive
Potency [4]: inactive
Potency [5]: inactive
Potency [6]: 5.9 µM (active)
Potency [7]: inactive
Potency [2]: inactive
Potency [9]: inactive
Potency [10]: 18.7 µM (active)

O=C(NOC[C@H](O)CO)c1ccc(F)c(F)c1Nc1ccc(I)cc1F
Potency [1]: 1.66 µM (active)
Potency [3]: 0.0332 µM (active)
Potency [5]: 0.0148 µM (active)
Potency [10]: 0.0296 µM (active)

Cc1n[nH]c(C)c1Cc1sc2c(c1C(=O)N1C[C@H](O)CO1)c(=O)n(C)c(=O)n2CC(C)C
Potency [1]: inactive
Potency [5]: inactive
Potency [6]: inactive
Potency [7]: 2.64 µM (active)

COCCNCCCn1c(C(=O)CF)c(-c2ccc(C)cc2)c2c(N)ncnc21
Potency [1]: inactive
Potency [3]: 16.6 µM (active)
Potency [2]: inactive

CCOC(=O)N1CCC(=C2c3ccc(Cl)cc3CCc3cccnc32)CC1
Potency [1]: inactive
Potency [5]: inactive
Potency [6]: inactive
Potency [7]: 23.5 µM (active)
Potency [2]: inactive

CCn1c(-c2nonc2N)nc2cnc(Oc3cccc(NC(=O)c4ccc(OCCN5CCOCC5)cc4)c3)cc21
Potency [1]: 5.9 µM (active)
Potency [3]: 2.64 µM (active)
Potency [6]: 2.35 µM (active)
Potency [8]: 8.33 µM (active)
Potency [2]: 5.9 µM (active)

Cc1oncc1C(=O)Nc1ccc(C(F)(F)F)cc1
Potency [1]: inactive
Potency [4]: inactive
Potency [5]: 14.8 µM (active)
Potency [8]: inactive
Potency [2]: inactive

CCCCCCCc1ccc(CCc2cccc(O)c2C(=O)O)cc1
Potency [1]: inactive
Potency [6]: 20.9 µM (active)
Potency [7]: 0.332 µM (active)
Potency [2]: inactive

CCCn1c(=O)c2[nH]c(C34CC5CC3C[C@@H](C5)C4)nc2n(CCC)c1=O
Potency [3]: inactive
Potency [4]: 13.2 µM (active)
Potency [5]: inactive
Potency [6]: inactive

Nc1nc2[nH]cc(CCc3ccc(C(=O)N[C@@H](CCC(=O)O)C(=O)O)cc3)c2c(=O)[nH]1
Potency [3]: 0.743 µM (active)
Potency [4]: 9.35 µM (active)
Potency [5]: 6.62 µM (active)
Potency [6]: inactive
Potency [8]: 18.7 µM (active)
Potency [7]: 20.9 µM (active)
Potency [2]: 1.32 µM (active)

CC(C=CC1=C(C)CCCC1(C)C)=CC=CC(C)=CC(=O)O
Potency [3]: 14.8 µM (active) and 5.9 µM (active)
Potency [4]: 5.9 µM (active) and 1.66 µM (active)
Potency [5]: 14.8 µM (active) and 11.8 µM (active)
Potency [6]: 16.6 µM (active) and 18.7 µM (active)
Potency [8]: 3.72 µM (active)

OC(CCN1CCCCC1)(c1ccccc1)C1CC2C=CC1C2 (stereo not drawn)
Potency [1]: inactive
Potency [5]: inactive
Potency [6]: inactive
Potency [2]: inactive

O=c1[nH]c(-c2ccc(C(F)(F)F)cc2)nc2c1CSCC2
Potency [1]: inactive
Potency [6]: 18.7 µM (active)
Potency [2]: inactive
Potency [9]: inactive

Clc1ccc(Nc2nnc(Cc3ccncc3)c3ccccc23)cc1
Potency [1]: inactive
Potency [3]: 16.6 µM (active)
Potency [7]: 20.9 µM (active)
Potency [2]: inactive

Cc1ccnc(NS(=O)(=O)c2ccc(NC(=O)Nc3ccc(S(=O)(=O)Nc4nccc(C)n4)cc3)cc2)n1
Potency [1]: 16.6 µM (active)
Potency [5]: inactive
Potency [8]: 20.9 µM (active)
Potency [7]: 6.62 µM (active)
Potency [2]: 20.9 µM (active)

CCN(CC)CCCC(C)Nc1ccnc2cc(Cl)ccc12 (stereo not drawn)
Potency [1]: inactive
Potency [4]: inactive
Potency [5]: inactive
Potency [7]: inactive
Potency [2]: 1.66 µM (active)

O=c1[nH]cnc2[nH]ncc12
Potency [1]: inactive
Potency [5]: inactive
Potency [6]: inactive
Potency [8]: inactive

Cc1cc2c(F)c(Oc3ncnn4cc(OC[C@@H](C)O)c(C)c34)ccc2[nH]1
Potency [1]: inactive
Potency [3]: 18.7 µM (active)
Potency [2]: inactive

Cc1[nH]c(=O)c(C#N)cc1-c1ccc2nccn2c1
Potency [1]: inactive
Potency [4]: inactive
Potency [5]: inactive
Potency [6]: inactive
Potency [2]: inactive

NCCCC(N)(C(=O)O)C(F)F (stereo not drawn)
Potency [4]: 20.9 µM (active)
Potency [6]: 0.166 µM (active)
Potency [8]: inactive
Potency [7]: inactive
Potency [2]: inactive

Cc1cnc(Nc2ccc(OCCN3CCCC3)cc2)nc1Nc1cccc(S(=O)(=O)NC(C)(C)C)c1
Potency [4]: 0.296 µM (active)
Potency [5]: inactive

Cc1ccccc1C(C(=O)NC1CCCC1)N(C(=O)Cn1cnc2ccccc21)c1cccc(F)c1 (stereo not drawn)
Potency [3]: 20.9 µM (active)
Potency [6]: 20.9 µM (active)
Potency [8]: inactive
Potency [7]: 14.8 µM (active)

CCOc1cc(C(=O)Nc2ccc(Cl)c(-c3nc4ccccc4[nH]3)c2)cc(OCC)c1OCC
Potency [3]: 11.8 µM (active)
Potency [6]: 10.5 µM (active)
